The values below come from PubChem BioAssay AID1347141 (National Center for Advancing Translational Sciences (NCATS), 2019).

This is one part of the list. Records with an inconclusive call do not appear. Activity calls are given as the source filed them. The call rests on the fitted dose curve; in most records, active means well fitted inhibition curve with a large enough effect; inconclusive means small, poorly fitted or top-dose-only effect; inactive means flat fitted curve, though single readings scatter.

This test can be described thus: qHTS of pediatric cancer cell lines to identify multiple opportunities for drug repurposing: Orthogonal 3D viability screen for RD cells. To be noted: RD rhabdomyosarcoma 3D spheroid viability, PI/Hoechst imaging, 72 h; series mostly up to 30.7 µM. From the text: Drug repurposing or repositioning has been offered as a strategy for drug development in oncology programs. This approach has special potential for childhood cancers and other rare or orphan diseases, where the expected return on new drug development has been a disincentive to pharmaceuticals. […] In this project we exploit the poly-pharmacology of drugs to discover new indications via phenotypic screening of a panel of 19 well-characterized cell lines derived from solid tumors seen in children and adolescents. The goal is to identify approved drugs with previously unrecognized anticancer properties that has the potential to reveal new mechanisms and biological processes involved in carcinogenesis or drug resistance. We employed a titration-based paradigm (quantitative high-throughput screening or qHTS), where all compounds were tested at multiple concentrations for their effect on cell viability. Concentration-response curves (CRCs) were derived directly from the primary screen, and both potency and efficacy values were used to identify compounds with robust bioactivity profiles. […] These two assays will be used to validate active compounds and assess the correlation of compound's potency in 2D vs 3D cultures on selected cell lines. Assay Submitter: Nathalia J. Martinez, National Center for Advancing Translational Sciences, National Institutes of Health, Rockville, MD, USA; email: natalia.martinez@nih.gov Shen, M et al. Quantitative high-throughput phenotypic screening of pediatric cancer cell lines identifies multiple opportunities for drug repurposing. Oncotarget 2017 Dec 19;9(4):4758-4772. PMID 29435139.
The cells were obtained from University of North Carolina (UNC), Pediatric Preclinical Testing Program (PPT), and Coriell Institute (CI). qHTS viability in 3D culture: Cells were assayed in phenol red-free growth media at a density of 1,000 cells/well, with the exception of Daoy, and SH-N-SH which were assayed at 1,500 cells/ well. Thirty muL of cells were dispensed into 384-well, ULA, round bottom plates (Corning) using a Multidrop dispenser. Plates were spun down at 1,000 rpm for 1 min and incubated at 37 degrees C, 5% CO2, under a humidified atmosphere for either 24 (Daoy) or 48 hours (all other cell lines) to allow spheroid formation. Ninety-two nanoliter of compounds and controls (neutral control DMSO or positive control bortezomib at final concentrations of 0.5 µM) were subsequently transferred via GNF Pintool. Plates were sealed using a breathable seal (Diversified Biotech, Dedham, MA) and incubated for 72 hours at 37 degrees C. Spheroid viability was first determined by high-content imaging using Hoechst 33342 and Propidium Iodide (PI, ThermoFisher Scientific), followed by addition of CellTiter-Glo 3D (Promega). Specifically, 3 µL/well of PBS containing a 1:500 dilution of both dyes was dispensed using Multidrop. Dyes were incubated for 1 hour before imaging using the Celigo Image Cytometer. Then, 20 µl of CellTiter-Glo 3D were added per well. Plates were incubated for 30 min at RT on a VWR microplate shaker (300 rpm) and analyzed for luminescence intensity using a ViewLux High-throughput CCD imager equipped with clear filters. Image analysis was done using the Celigo Tumorsphere 1+2+3 application software as previously described. […] The data were exported to Excel, and the average fluorescent intensities were used to calculate the ratio of PI over Hoechst, which was used to quantify viability. […]
Background: In qHTS, concentration-response curves come from the screen itself.
Turning to `CC(NCc1ccc2c(c1)nc(NC(=O)c1ccc(-c3cn[nH]c3)s1)n2CC(C)(C)O)C(C)(C)C` (stereo not given), the Potency is 810 nM (active). The value for `CC[C@]1(O)C[C@@H]2CN(CCc3c([nH]c4ccccc34)[C@@](C(=O)OC)(c3cc4c(cc3OC)N(C)[C@H]3[C@@](O)(C(=O)OC)[C@H](OC(C)=O)[C@]5(CC)C=CCN6CC[C@]43[C@@H]65)C2)C1` was 45.6 nM (active). The value for `CC[C@H]1CN2CCc3cc(OC)c(OC)cc3[C@@H]2C[C@@H]1C[C@H]1NCCc2cc(OC)c(OC)cc21` was 2040 nM (active).

As to `C=C1C(=CC=C2CCC[C@]3(C)[C@@H]([C@H](C)C=C[C@H](C)C(C)C)CC[C@@H]23)C[C@@H](O)C[C@@H]1O`, the Potency result is “inactive”. The value for `CC1(C)O[C@@H]2C[C@@H]3[C@H]4C[C@@H](F)C5=CC(=O)C=C[C@]5(C)[C@@]4(F)[C@@H](O)C[C@]3(C)[C@]2(C(=O)CO)O1` was 10200 nM (active).
